# Out of some 310,000 compounds screened, about 14,000 (4.5%) showed an effect of 50% or more. Effects have a minus sign here. The full list was thinned out, with strong results kept by preference.
# Molecular target: human ether-à-go-go-related gene (hERG) potassium channel (human, UniProt Q12809)
# Experiment: primary screen, population patch clamp on CHO cells stably expressing hERG; higher = less effect of the substance
# 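Further: peak tail current of the secondary pulse compared with the same well before compound.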
# Sequence of human ether-à-go-go-related gene (hERG) potassium channel (Q12809 whole entry, looked up): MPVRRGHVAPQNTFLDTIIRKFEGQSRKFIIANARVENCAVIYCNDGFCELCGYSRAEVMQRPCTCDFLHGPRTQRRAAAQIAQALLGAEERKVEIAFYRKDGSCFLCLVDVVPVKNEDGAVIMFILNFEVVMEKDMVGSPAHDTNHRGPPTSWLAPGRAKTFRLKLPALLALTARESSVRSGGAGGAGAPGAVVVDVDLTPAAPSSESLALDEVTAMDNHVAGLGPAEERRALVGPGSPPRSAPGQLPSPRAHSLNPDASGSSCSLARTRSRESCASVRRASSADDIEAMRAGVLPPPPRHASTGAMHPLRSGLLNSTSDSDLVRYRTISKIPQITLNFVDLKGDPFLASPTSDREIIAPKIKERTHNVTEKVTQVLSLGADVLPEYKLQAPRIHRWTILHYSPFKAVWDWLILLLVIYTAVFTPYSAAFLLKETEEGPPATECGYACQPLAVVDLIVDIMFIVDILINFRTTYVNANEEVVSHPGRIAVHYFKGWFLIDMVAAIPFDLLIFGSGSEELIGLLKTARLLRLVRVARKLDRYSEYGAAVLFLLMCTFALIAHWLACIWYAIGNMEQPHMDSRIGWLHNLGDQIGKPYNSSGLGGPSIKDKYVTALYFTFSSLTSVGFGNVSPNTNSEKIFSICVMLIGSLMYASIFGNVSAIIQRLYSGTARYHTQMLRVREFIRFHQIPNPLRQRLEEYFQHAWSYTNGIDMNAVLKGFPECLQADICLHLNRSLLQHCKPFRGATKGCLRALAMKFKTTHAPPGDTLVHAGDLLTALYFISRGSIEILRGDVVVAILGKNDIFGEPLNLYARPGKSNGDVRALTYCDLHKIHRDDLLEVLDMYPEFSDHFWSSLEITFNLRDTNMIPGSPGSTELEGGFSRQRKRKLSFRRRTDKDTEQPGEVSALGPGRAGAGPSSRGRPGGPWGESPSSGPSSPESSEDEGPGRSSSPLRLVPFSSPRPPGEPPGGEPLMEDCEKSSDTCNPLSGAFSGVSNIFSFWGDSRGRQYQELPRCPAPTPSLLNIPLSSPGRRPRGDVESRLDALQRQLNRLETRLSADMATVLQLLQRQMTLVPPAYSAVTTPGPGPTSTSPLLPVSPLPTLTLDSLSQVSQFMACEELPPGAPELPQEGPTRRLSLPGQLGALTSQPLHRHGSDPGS
row,Compound,"hERG current change (%, negative = inhibition) at 10uM [%]"
1,C=CCNC(=O)c1onc(CSc2ccc(F)cc2)c1C(=O)NCCOC,-43
2,CC(C)(C)n1cn[nH]c1=S,22
3,Cc1[nH]c(=O)[nH]c1C(=O)CCCCC(=O)O,-57.7
4,O=C(c1ccc(F)cc1)N1CCN(C2=NS(=O)(=O)c3ccccc32)CC1,-15.8
5,COC(=O)C1=C(c2ccc(OC(F)(F)F)cc2)C[C@@H]2CC[C@H]1N2C(=O)NCCNC(C)=O,2.65
6,C=CCN(c1ccccc1)S(=O)(=O)c1cccc(C(=O)NNC(=O)c2ccncc2)c1,-7.43
7,c1ccc(Oc2cccc(OCCn3cncn3)c2)cc1,-12.7
8,COc1cc(C(=O)N(C)CC2CCN(CCc3cccc(C(F)(F)F)c3)CC2)ccc1C,-78.8
9,Cc1cc(C)cc(SCc2noc(C(=O)NCCCN3CCOCC3)c2C(=O)NCCCN2CCOCC2)c1,-30.4
10,COc1ccccc1N1CCN(CCCC(=O)c2ccc(F)cc2)CC1,-71.7
11,O=C(CCCOc1ccc(Cl)cc1Cl)Nc1ccccn1,24.2
12,O=C(COc1ccc(Cl)cc1)NNC(=O)CSc1nncs1,8.43
13,COc1ccc(N=N/C(C(C)=O)=C(/C)O)cc1,-24.5
14,Nc1nnc(SCc2nnc(-c3ccccc3)o2)s1,-1.84
15,COc1ccc(-n2c(SCC(=O)N3CCN(c4ccccc4)CC3)nc3c(c2=O)SCC3)cc1,-70
16,COC(=O)c1[nH]c2ccccc2c1Sc1ccccc1,11.9
17,O=C(Nc1ccc2c(c1)OCCO2)N1CCN(c2ccc(F)cc2)CC1,-5.49
18,Cc1cccc(NC(=O)C2CCN(C(=O)c3ccc(Cl)cc3)CC2)n1,-51.5
19,CN(C)S(=O)(=O)c1ccc(Cl)c(NC(=O)CN2CCCCCC2)c1,-24.6
20,COc1ccc(-c2cn3cccc(C)c3n2)cc1F,-61.7
21,Cc1cc(C)cc(C(=O)N2CCN=C2SCc2ccc([N+](=O)[O-])cc2)c1,-23.5
22,COc1ccccc1NC(=O)CCSc1nnc(-c2ccncc2)o1,-2.96
23,Cc1ccc(C(=O)c2coc3ccc(O)c(CN4CCN(C)CC4)c23)cc1,-51.2

row,Compound,"hERG current change (%, negative = inhibition) at 10uM [%]"
1,COC(=O)c1cccc(NC(=O)CC2C(=O)NCCN2C(=O)Nc2cc(C)cc(C)c2)c1 (stereo not drawn),11
2,Nc1ccc2c(c1)COC2=O,4.55
3,COC(=O)[C@H](CCSC)NC(=O)c1cc2c(cn1)[nH]c1ccccc12,0.117
4,COc1cc(N2C(=O)c3ccccc3C2=O)c(Cl)cc1C(=O)OCC(=O)N1CCOCC1,-9.43
5,Cc1ccc(Cn2nc(C)c(NC(=O)CCCn3nc([N+](=O)[O-])c(Cl)c3C)c2C)cc1,-50.7
6,O=C1C=C(c2cccc(Cl)c2)C[C@@H](c2ccc(Cl)cc2)C1,24.4
7,C/C=C/c1ccc(OCCOCCNCc2ccccc2)c(OC)c1.O=C(O)C(=O)O,-37
8,O=C(CN1CCN(Cc2ccccc2)CC1)Nc1ccc(-n2cnnn2)cc1,-48
9,Cc1ccc(N=C(N(C)C)P(=O)(N(C)C)N(C)C)cc1,17.4
10,COc1ccc(Nc2cc(C(=O)NCCCN3CCN(C)CC3)c3ccccc3n2)cc1OC,1.49
11,CCCCCOP(=O)(OCCCCC)C1(NS(=O)(=O)c2ccccc2)C=CC(=O)c2ccccc21 (stereo not drawn),9.76
12,CN(C(=O)CSc1nc2ccc(Br)cc2c(=O)n1Cc1ccco1)C1CCS(=O)(=O)C1 (stereo not drawn),-79.6
13,O=C(CCSc1nc(-c2ccco2)cc(C(F)(F)F)n1)NCc1ccccn1,-22.5
14,CN(C)c1nc(N(C)C)nc(N(C#N)CCOc2ccccc2)n1,-4.58
15,O=C1OCCC1Sc1nc2ccccc2c(=O)n1-c1ccc(F)cc1 (stereo not drawn),8.7
16,CCOCCN1CCN(c2nnc3n2-c2ccc(Cl)cc2C(c2ccccc2Cl)=NC3)CC1.O=CO,-76.5
17,CCc1ccc2c(CSc3nnnn3C)cc(=O)oc2c1,-68.1
18,Cc1ccc(CNC(=O)C2CCC(=O)N(CCc3ccccc3)C2)s1 (stereo not drawn),-25.7
19,O=C(CCN1C(=O)c2ccccc2C1=O)NNC(=O)c1ccc(Cl)cc1Cl,6.82
20,CCOC(=O)C1CCN(C(=O)Cc2ccc(C)cc2)CC1,-1.62
21,O=C(Nc1ccc(S(=O)(=O)Nc2ccccn2)cc1)c1ccc(Cl)cc1Cl,2.92
22,O=C(Cc1cccs1)Nc1nc(-c2ccc(F)cc2F)cs1,-4.34
